Results taken from PubChem BioAssay (NCI).
“And” between values parts separate entries of the source, which are not always exact repeats. Equal values may be shown once. About 83,000 compounds went through this panel and 20% of them were active in at least one assay; those are over-represented in the sample as a whole.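 Plates (96-well) were seeded with cells, treated with compound at one concentration, and incubated for 48 hours before percent growth was determined.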 The source made the active and inactive calls. Rule for the calls: active = growth percent below 10; inactive = the rest.

What was measured:
Test in all cases: NCI-60 one-dose screen, 48 h (100 = growth as untreated, 0 = no growth, -100 = all killed)
Conditions in all cases: 10 µM unless noted
[1] = system: MOLT-4 leukemia
[2] = system: SR leukemia
[3] = system: RPMI-8226 leukemia
[4] = system: OVCAR-8 ovarian
[5] = system: OVCAR-5 ovarian
[6] = system: OVCAR-4 ovarian
[7] = system: SK-OV-3 ovarian
[8] = system: HS 578T breast
[9] = system: BT-549 breast
[10] = system: MDA-MB-435 melanoma
[11] = system: MCF7 breast
[12] = system: HCT-116 colon
[13] = system: KM12 colon
[14] = system: IGROV1 ovarian
[15] = system: OVCAR-3 ovarian
[16] = system: NCI/ADR-RES ovarian
[17] = system: T-47D breast
[18] = system: SW-620 colon
[19] = system: HCC-2998 colon

Structure (SMILES)	growth [1]	growth [2]	growth [3]	growth [4]	growth [5]	growth [6]	growth [7]	growth [8]	growth [9]	growth [10]	growth [11]	growth [12]	growth [13]	growth [14]	growth [15]	growth [16]	growth [17]	growth [18]	growth [19]
C=CC1CN2CCC1CC2C(O)c1ccnc2ccccc12 (configuration not stated)	258% (inactive)	344% (inactive)	213% (inactive)	127% (inactive)	116% (inactive)	129% (inactive)	133% (inactive)	117% (inactive)	181% (inactive)	128% (inactive)	116% (inactive)	110% (inactive)	115% (inactive)	–	–	–	–	–	–
CC1(C)C2CCC1(CS(=O)(=O)O)C(=O)C2 (configuration not stated)	112% (inactive) and 110% (inactive)	105% (inactive) and 117% (inactive)	91.4% (inactive)	99.7% (inactive) and 103% (inactive)	91.9% (inactive) and 101% (inactive)	–	98.4% (inactive) and 115% (inactive)	–	95.3% (inactive) and 94.8% (inactive)	96.1% (inactive) and 105% (inactive)	101% (inactive) and 112% (inactive)	97.9% (inactive) and 101% (inactive)	101% (inactive) and 104% (inactive)	86.8% (inactive) and 115% (inactive)	102% (inactive) and 114% (inactive)	104% (inactive) and 112% (inactive)	87.1% (inactive) and 115% (inactive)	99% (inactive) and 111% (inactive)	92.2% (inactive) and 133% (inactive)
C=C1C(=O)OC2CC3(C)OC3C3OC3C3=CC(OC3=O)C12 (configuration not stated)	-30.3% (active) and 58.3% (inactive)	10.7% (inactive) and 47.9% (inactive)	–	87.2% (inactive) and 88.6% (inactive)	106% (inactive) and 104% (inactive)	60% (inactive) and 92.5% (inactive)	103% (inactive) and 106% (inactive)	96.8% (inactive)	98.2% (inactive)	98.3% (inactive) and 98.4% (inactive)	84.4% (inactive) and 78.6% (inactive)	2.43% (active) and 17.7% (inactive)	104% (inactive) and 103% (inactive)	102% (inactive) and 107% (inactive)	41.8% (inactive)	35.9% (inactive) and 103% (inactive)	5.88% (active) and 16.2% (inactive)	–	103% (inactive)
O=c1[nH]c(=O)n(Cl)c(=O)n1Cl	113% (inactive) and 104% (inactive)	102% (inactive) and 113% (inactive)	82.1% (inactive)	103% (inactive) and 108% (inactive)	102% (inactive) and 96.2% (inactive)	115% (inactive) and 109% (inactive)	111% (inactive) and 109% (inactive)	–	108% (inactive) and 110% (inactive)	102% (inactive) and 114% (inactive)	108% (inactive) and 86% (inactive)	113% (inactive) and 99.4% (inactive)	101% (inactive) and 107% (inactive)	124% (inactive) and 96.9% (inactive)	111% (inactive) and 110% (inactive)	–	112% (inactive) and 95.3% (inactive)	105% (inactive) and 110% (inactive)	123% (inactive) and 96% (inactive)
O=C(O)C(O)c1ccc(Cl)cc1 (configuration not stated)	113% (inactive)	102% (inactive)	–	109% (inactive) and 103% (inactive)	110% (inactive)	102% (inactive) and 109% (inactive)	101% (inactive) and 108% (inactive)	102% (inactive) and 99.7% (inactive)	101% (inactive) and 103% (inactive)	105% (inactive) and 115% (inactive)	97.1% (inactive) and 106% (inactive)	93.7% (inactive) and 95.1% (inactive)	108% (inactive) and 100% (inactive)	110% (inactive) and 111% (inactive)	116% (inactive) and 104% (inactive)	106% (inactive) and 107% (inactive)	93.1% (inactive) and 138% (inactive)	107% (inactive) and 103% (inactive)	98.3% (inactive) and 108% (inactive)
Cc1cc(C(C)(C)C)ccc1O	99.5% (inactive)	93.8% (inactive)	105% (inactive)	102% (inactive)	120% (inactive)	109% (inactive)	100% (inactive)	–	109% (inactive)	111% (inactive)	101% (inactive)	95.6% (inactive)	103% (inactive)	107% (inactive)	105% (inactive)	–	103% (inactive)	108% (inactive)	106% (inactive)
C/C(=C(\c1ccc(OCCN2CCOCC2)cc1)c1ccc(OC(=O)Cc2ccccc2)cc1)c1ccc(Cl)cc1	56.3% (inactive)	114% (inactive)	–	97.7% (inactive)	95.2% (inactive)	98.5% (inactive)	110% (inactive)	104% (inactive)	91.1% (inactive)	91.4% (inactive)	83.5% (inactive)	75.7% (inactive)	99.3% (inactive)	106% (inactive)	95.8% (inactive)	95.8% (inactive)	78% (inactive)	–	88.4% (inactive)
N#CC(NC(=O)CCl)=C(Cl)Cl	-33.6% (active)	-18.2% (active)	–	-39.3% (active)	44.4% (inactive)	21.1% (inactive)	88.5% (inactive)	14.8% (inactive)	38.9% (inactive)	5.03% (active)	18.5% (inactive)	-41.4% (active)	56.8% (inactive)	-38.6% (active)	-30.9% (active)	11.8% (inactive)	-30% (active)	-50.1% (active)	-6.64% (active)
O=[N+]([O-])c1ccc(OCc2ccc(S(=O)(=O)F)c(Cl)c2)c(Cl)c1	68.2% (inactive)	87.5% (inactive)	–	105% (inactive)	99% (inactive)	102% (inactive)	107% (inactive)	95.4% (inactive)	91.6% (inactive)	113% (inactive)	92.8% (inactive)	90.1% (inactive)	113% (inactive)	100% (inactive)	112% (inactive)	102% (inactive)	97% (inactive)	–	105% (inactive)
CC12CCC3C(CCC4CC(O)CCC43C)C1CCC2=O (configuration not stated)	83.1% (inactive)	86.1% (inactive)	–	99.9% (inactive)	91.7% (inactive)	108% (inactive)	126% (inactive)	81.9% (inactive)	113% (inactive)	97.7% (inactive)	116% (inactive)	88.6% (inactive)	98.9% (inactive)	38.9% (inactive)	100% (inactive)	163% (inactive)	113% (inactive)	–	99.2% (inactive)
CCCCn1c(=O)c(C(=O)NCc2ccccc2Cl)c(O)c2ccccc21	58.4% (inactive)	60.4% (inactive)	–	81.1% (inactive)	109% (inactive)	82.4% (inactive)	80.8% (inactive)	101% (inactive)	47.9% (inactive)	98.5% (inactive)	64.4% (inactive)	21.4% (inactive)	83.8% (inactive)	74.9% (inactive)	78.9% (inactive)	56.2% (inactive)	–	78.8% (inactive)	–
COC(=O)C12C3C4C1C1C2C3C41NC(=O)c1csc([C@@H](C[C@H](C(C)C)N(C)C(=O)[C@@H](NC(=O)[C@H]2CCCCN2C)C2CC2)OC(C)=O)n1 (some centres not stated)	19.2% (inactive)	19.1% (inactive)	–	18.9% (inactive)	31.6% (inactive)	49.9% (inactive)	7.71% (active)	28.1% (inactive)	-17.2% (active)	-29.7% (active)	18.8% (inactive)	2.94% (active)	5.25% (active)	32.7% (inactive)	-4.31% (active)	40.7% (inactive)	61.4% (inactive)	26.1% (inactive)	–
CC1(C)C=Cc2c(ccc3c2[N+]([O-])=C2C3=C[C@@]34NC(=O)[C@]5(CCCN5C3=O)C[C@@H]4C2(C)C)O1	28.7% (inactive)	15.4% (inactive)	–	42.7% (inactive)	56.6% (inactive)	43.5% (inactive)	85.5% (inactive)	90.8% (inactive)	39.8% (inactive)	47.3% (inactive)	17.9% (inactive)	17.4% (inactive)	47.5% (inactive)	55.6% (inactive)	25% (inactive)	54.6% (inactive)	53.2% (inactive)	12.9% (inactive)	78.1% (inactive)
CNC(=O)O/N=C(\SC)C(=O)N(C)C	86.5% (inactive)	72.2% (inactive)	–	97.7% (inactive)	101% (inactive)	119% (inactive)	102% (inactive)	96.4% (inactive)	101% (inactive)	–	103% (inactive)	105% (inactive)	102% (inactive)	110% (inactive)	107% (inactive)	96.4% (inactive)	–	106% (inactive)	77.4% (inactive)
CCCC[C@H]1C(=O)O[C@H](C)[C@H](NC(=O)c2cccc(NC=O)c2O)C(=O)O[C@@H](C)[C@@H]1OC(=O)CC(C)C	31.1% (inactive)	49.4% (inactive)	18.2% (inactive)	–	-27.7% (active)	40.9% (inactive)	68% (inactive)	-18.5% (active)	140% (inactive)	39% (inactive)	38.3% (inactive)	20.8% (inactive)	41.9% (inactive)	55.6% (inactive)	43.4% (inactive)	1.1% (active)	–	59% (inactive)	56.6% (inactive)
